# According to the supplement of paper PMC3334620:
# Whole data set: some 33,000 sequences, median “E-score (-0.5 to 0.5)” near -8e-05, cut for the highest 2% near 0.23. For the sample, the highest values were picked, then their nearest neighbours and some sequences at random.
# Molecular target: T1, Nrg2 (UniProt P38082)
# T1 sequence: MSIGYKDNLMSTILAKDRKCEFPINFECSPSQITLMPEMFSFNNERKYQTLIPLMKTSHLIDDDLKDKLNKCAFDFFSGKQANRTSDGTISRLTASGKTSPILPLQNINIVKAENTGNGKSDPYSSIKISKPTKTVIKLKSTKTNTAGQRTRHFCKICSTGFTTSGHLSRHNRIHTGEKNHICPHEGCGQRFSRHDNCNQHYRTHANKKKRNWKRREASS
# Assay: PBM E-score (8-mer binding enrichment) (E-score (-0.5 to 0.5)); higher = stronger / more preferred TF binding
# Settings: protein concentration: 100 nM; construct: GST-full length
# Procedure: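 Universal 'all 10-mer' protein binding microarrays (Agilent AMADID 015681) probed with GST-tagged S. cerevisiae TFs (full-length or DBD) made by in vitro transcription/translation (PURExpress), about 100-200 nM. Bound TF was detected with fluorescent anti-GST. Each ungapped 8-mer (which stands for itself and its reverse complement) is scored by the PBM enrichment score (E-score), a modified Wilcoxon-Mann-Whitney statistic from -0.5 to +0.5, computed with the Universal PBM Analysis Suite. Scale: above 0.35 generally sequence-specific binding.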
row,Sequence,PBM E-score
1,ACCTGAGG,-0.134
2,ACAGCGCA,0.00939
3,GGTCGCGA,0.242
4,GCGTGAGA,0.297
5,CTAGTACA,0.0576
6,ACAGAGCA,0.0833
7,GATGCAAA,0.0177
8,ACTTTCGC,-0.0735
9,CTGATCTA,0.00323
10,CTCATTAA,0.173
11,GTACGAGA,0.0861
12,AGTTAGGG,0.0307
13,AATCCTGC,-0.00651
14,ATACTAAA,0.234
15,GTAAGATA,0.0912
16,CTTGATTC,0.0772
17,GCTGAAAC,-0.139
18,AACTGCAC,0.0736
19,CGCATGCC,0.145
20,CGAACGCA,0.282
21,CCGCAGAA,0.245
22,CTCACAAC,0.206
23,ATTTAGTA,0.274
24,AGTCTGAG,-0.319
25,CTGAACGA,-0.166

row,Sequence,PBM E-score
1,CGGATAAA,0.234
2,AGCCGGAG,0.023
3,CTCACGCA,0.353
4,AACCTCGA,0.0566
5,ACAATACA,0.148
6,GTACGTCA,-0.102
7,CACAGGCA,0.0159
8,AACTGACT,-0.167
9,ACCAACAA,0.245
10,ATTACAGG,0.312
11,ATTATGCG,0.266
12,GGTCTTGA,-0.0327
13,CTTGCGTC,-0.00183
14,CGTTCCGC,-0.00432
15,ACCAAGTG,-0.0903
16,AGTGATCA,0.063
17,ATCATAGG,-0.0259
18,TCAACGGA,-0.0313
19,TCACTAAA,0.099
20,GGACCCCC,-0.144
21,ACCTGGAA,0.203
22,ACTACTAA,-0.00741
23,TCGCGAAA,0.161
24,ATCCGATA,0.00821
25,AGGCCACA,-0.149

row,Sequence,PBM E-score
1,CCAACGGG,0.0593
2,AAACTATT,-0.0651
3,AAGACAAC,0.235
4,GCAGTGCA,-0.0476
5,CATTGGCC,-0.0708
6,AATCGAAG,0.264
7,AAGGTGCG,-0.0555
8,GTATGACA,-0.0684
9,ATCCAGGA,-0.0938
10,CCCACAAG,-0.0136
11,CCTGTATC,0.233
12,ATCAGTAA,0.0691
13,GTTGATAA,0.232
14,ATGCATCA,0.229
15,ACAACACA,0.0869
16,GGTCTGAC,0.0413
17,TCATGCAA,0.192
18,ATATCAAG,0.285
19,CGGGTCTA,-0.0249
20,CCGCGATA,0.117
21,GCCCTGCA,0.044
22,ATTGCACC,0.0876
23,ATCGATAC,0.133
24,AGGGTCAG,-0.102
25,CGAGACCC,0.263

row,Sequence,PBM E-score
1,CGAGGGCC,-0.0174
2,CCAACGGA,-0.031
3,AGACTGAC,-0.1
4,AAATCCAC,0.082
5,TGCGACAA,0.0655
6,ACGAATTG,0.0986
7,ACGGAACA,0.0339
8,CCCTGTCC,0.0104
9,CTAACTAA,-0.0143
10,AATCATAT,0.0761
11,CAGGGTAG,0.303
12,CGTCCGAG,0.0587
13,CCTCGAGC,0.267
14,CAACAGGC,-0.129
15,CGCAAGGC,0.203
16,AATATAGC,0.0275
17,ATGTGCAC,0.0387
18,GGACCCCA,0.236
19,ATATAGTG,0.241
20,ACCTCACT,-0.0963
21,CGGGACCA,-0.173
22,AATAAAGA,0.0604
23,CAGATGCA,-0.158
24,CTCATCAG,0.247
25,AAAGATAA,0.112

row,Sequence,PBM E-score
1,CGTTGACA,0.00462
2,ACAGCTGC,-0.0727
3,CCAAAGCA,0.119
4,AGTAATAG,0.247
5,GGGTCCAC,0.301
6,CAATTGCC,-0.00722
7,CATTTCCC,0.201
8,AGTTTGAA,0.23
9,ACATCAAT,0.079
10,AGTAATAT,0.137
11,AAGGAGAC,-0.156
12,AACGTAGG,-0.148
13,CACACCAA,0.063
14,ATATGGCA,0.00508
15,AATATAGG,0.229
16,ATCCGTAA,-0.136
17,TGAGTCAA,0.0756
18,ACCTCGAT,0.147
19,ATTAAAAC,0.241
20,AATCGGAG,0.105
21,ACCTATAC,-0.044
22,TCGACAGA,-0.105
23,ACGGAAAT,0.244
24,ATTTTCGC,0.131
25,CACAAGAA,0.245

row,Sequence,PBM E-score
1,CGAATGAG,0.0496
2,CGCCCGCC,0.085
3,CTATTTCC,0.255
4,CAAATATA,0.03
5,CATCCAAA,-0.00312
6,ACCCTGCA,0.376
7,CTAATAAA,0.259
8,AGGGAATG,0.032
9,ATTTGCTC,0.156
10,TCCCTGAA,0.25
11,TGGTTCAA,0.103
12,ATTCGCGC,0.159
13,AAATATTG,0.204
14,GAAGGAAA,-0.238
15,GGGTCCAA,0.322
16,ACATAGAA,0.157
17,AAGTATGA,0.0335
18,CGGGGGTC,-0.342
19,AAACCCAC,0.218
20,GCAGGGTA,0.164
21,TGCAGAAA,0.104
22,CCACTGTA,0.064
23,ATGGAATC,0.267
24,ACAGTTCG,0.103
25,AAACAATG,0.0814

row,Sequence,PBM E-score
1,AGAGGACG,-0.0944
2,AAAATGAC,0.0768
3,TAATATGA,0.0376
4,CTTCAGCC,-0.229
5,CTACAGAA,0.0765
6,CACGGGCA,-0.102
7,CGACCCTA,0.109
8,TCATTGAA,-0.122
9,ATTTCGCA,0.274
10,CTTAGTTA,0.0769
11,TAATCGAA,0.176
12,AGCCAGCG,-0.0673
13,CAGTTGGA,-0.00944
14,TCCAGACA,-0.0642
15,GATGAACC,-0.0336
16,ATGTCCCA,-0.0945
17,ATTGATAC,0.274
18,CCCTGTAC,0.208
19,AGAGTTAG,-0.0429
20,GAGTATTA,0.00698
21,ACATAAAC,0.0128
22,ATACCAAT,0.0716
